Test results reported in PubChem BioAssay.
A number with no mark means an inactive call. No rule for the calls is given here.

Target: Pantothenate synthetase (Mycobacterium tuberculosis (strain ATCC 25618 / H37Rv)) (UniProt P9WIL5)
Assay: Recombinant Mtb pantothenate synthetase (PanC) inhibitors, coupled enzyme, confirmatory (AID 375);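 also: 0% = full reaction with vehicle and 100% = no enzyme background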
Conditions: coupled enzyme assay; at 10 µM, active compounds read high

Pantothenate synthetase (Mycobacterium tuberculosis (strain ATCC 25618 / H37Rv)), sequence (P9WIL5 whole entry, looked up): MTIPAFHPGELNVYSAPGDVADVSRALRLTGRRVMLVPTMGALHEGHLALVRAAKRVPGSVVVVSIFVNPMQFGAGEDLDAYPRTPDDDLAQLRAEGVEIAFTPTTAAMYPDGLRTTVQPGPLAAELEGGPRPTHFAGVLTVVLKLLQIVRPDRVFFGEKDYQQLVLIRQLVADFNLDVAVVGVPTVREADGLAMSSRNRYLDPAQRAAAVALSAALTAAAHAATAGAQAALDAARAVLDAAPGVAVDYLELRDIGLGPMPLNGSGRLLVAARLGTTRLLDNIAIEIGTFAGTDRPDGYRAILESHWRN

Row | Compound | inhibition [%]
1 | COC(=O)Cc1cc(=O)n(-c2ccccc2)[nH]1 | 0
2 | CCOc1ccc(CN2CCN(c3cc(C)nc4c5c(C)cc(C)nc5nn34)CC2)cc1 | 0
3 | CC1CCc2nn(CC(=O)NCc3ccc(F)cc3)cc2C1 (centres undefined) | 7
4 | O=C(CSc1nnc(-c2cccs2)o1)NCC1CN(Cc2ccccc2)CCO1 (centres undefined) | 0
5 | C=CCN1C(=O)CS/C1=C(\C#N)S(=O)(=O)c1ccc(C)cc1 | 0
6 | Cc1ccc(-c2nn3c(=O)c(C)nnc3s2)cc1 | 0
7 | O=C(CCCN1C(=O)c2ccccc2C1=O)N1CCC(c2ccccc2)C1 (centres undefined) | 4
8 | CC(C)=CC/C=C1\CCC(C(=O)O)C(C(=O)O)C1 (centres undefined) | 0
9 | C=CCSc1nnc(NC(=O)c2ccc(S(=O)(=O)NCC3CCCO3)cc2)s1 (centres undefined) | 1
10 | O=c1[nH]c2cc3c(cc2cc1C(c1nnnn1C1CCCCC1)N1CCSCC1)OCCO3 (centres undefined) | 4
11 | CCOC(=O)c1ccc(NS(=O)C23CC4CC(CC(C4)C2)C3)cc1 (centres undefined) | 8
12 | CN(C)C(=O)N1CCCC(C(=O)NCc2ccccc2)C1 (centres undefined) | 0
13 | CCOc1ccc(OCC)c(NC(=O)C2CCN(c3ncccn3)CC2)c1 | 0
14 | CCS(=O)(=O)N1CCCC(C(=O)NCCc2ccc(OC)c(OC)c2)C1 (centres undefined) | 4
15 | CCOC(=O)c1sc2nc3c(cc2c1N)COC(C)(C)C3 | 12
16 | CN(C)C(=O)CSc1nnc([C@H](Cc2c[nH]c3ccccc23)NC(=O)OC(C)(C)C)o1 | 13
17 | O=C(CN1C(=O)CC(c2ccccc2)=Nc2ccccc21)NCc1ccco1 | 0
18 | COc1cccc(CNC(=O)CCn2c(=O)oc3ccccc32)c1 | 0
19 | Cc1ccc(NC(=O)c2cc(-c3ccc(C)o3)nc3ccccc23)nc1 | 0
